# Measurements: PubChem BioAssay
# Inconclusive results are not listed. The source made the active and inactive calls.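 Rule for the calls, unless noted: active = response below a set limit, under 55% cells CD8-positive and vesicle-bound, and CD8 cells' 90th-percentile brightness under 279; inactive = the rest.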
# What was measured:
# [1] = rapamycin-like changes in RPL19A-GFP expression – cell-based, S. cerevisiae, multiplex flow cytometry, primary screen (AID 1862; in the data active = percent of DMSO control GFP below about 86%;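 note: lower values mimic rapamycin by blocking the RPL19A rise seen in DMSO cells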); settings: S. cerevisiae RPL19A-GFP strain, flow cytometry fluorescence, 3 h; at 10 µM; stronger effect = lower value
# [2] = TOR pathway GLN3 branch reporter MEP2-GFP changes – S. cerevisiae, multiplex flow cytometry, primary screen (AID 1867;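 active = GFP response, as percent of the DMSO control, above the screen-wide mean plus 3 SD, about 139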;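 note: median GFP channel fluorescence of barcode-gated MEP2-GFP cells measured by flow cytometry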); settings: S. cerevisiae MEP2-GFP strain, 3 h, at 10 µM, stronger effect = higher value, 100% means same as DMSO wells
# [3] = TOR pathway RTG branch CIT2 reporter changes – S. cerevisiae, GFP fusion, multiplex flow cytometry, primary screen (AID 1870;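 active = percent response above a set limit, the screen-wide mean plus 3 SD, cut at about 130% in these data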;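 note: barcoded CIT2-GFP strain pooled with four other GFP strains with rapamycin as positive control; median GFP fluorescence per well over plate mean of DMSO wells so 100% = DMSO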); settings: S. cerevisiae CIT2-GFP expression, 3 h, at 10 µM, stronger effect = higher value
# [4] = TOR pathway LAP4-GFP level changes – S. cerevisiae, multiplex flow cytometry, primary screen (AID 1873;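 active = GFP signal, as percent of the solvent control, above the screen mean plus 3 SD, about 149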); settings: S. cerevisiae LAP4-GFP expression, 3 h, at 10 µM, stronger effect = higher value
# [5] = yeast AGP1-GFP level changes, GLN3 branch – cell-based, multiplex flow cytometry, S. cerevisiae, primary screen (AID 1887;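 active = GFP signal above the screen-wide mean plus 3 SD, that is over about 124.5% of the solvent control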;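 note: AGP1-GFP fusion strain of S. cerevisiae within a five-strain barcoded multiplex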); settings: 3 h, at 10 µM, stronger effect = higher value
# [6] = reduced mouse 2C T cell binding to pMHC/ICAM-1 vesicles – MLPCN validation set, flow cytometry, LFA-1/ICAM-1 modulator project, pilot screen (AID 2523); settings: 2C mouse CD8+ T cells, at 7 µM, stronger effect = lower value; double positive events: measured here: CD8+/vesicle+ event percentage;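 for vesicle binding response: mean PE anti-B7-1 fluorescence of CD8+ cells relative to row control; 100% = QL9-loaded vesicles with DMSO vehicle in the same plate row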
# [7] = target: Integrin beta-1 (Homo sapiens) + Integrin alpha-4 (Homo sapiens) (UniProt P13612+P05556); test: alpha4beta1 integrin LIBS antibody binding reduction – U937 cells, HUTS-21 mAb, flow cytometry, validation set, VLA-4 allosteric modulator project, pilot screen (AID 2674;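 active = inhibition above 50%, about 3 SD of the validation set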;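 note: antibody binding induced by the VLA-4 ligand LDV present at three times its Kd; 0% = LDV ligand with antibody and no compound and 100% = antibody without LDV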); settings: HUTS-21 LIBS mAb binding, at 6.7 µM, stronger effect = higher value, binding induced by LDV ligand
# [8] = calorie-restriction mimetic ROS inhibitors, yeast – validation compound set, pilot screen (AID 2706;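 active = superoxide response below 65% of plate, a cut near 3 SD across the whole screen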;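 note: yeast exposed to compound for one week at 30 degrees C before staining; 100% = mean of all compound wells on the same plate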); settings: S. cerevisiae aging, superoxide DHE fluorescence; at 10 µM; stronger effect = lower value
# [9] = target: Beta-adrenergic receptor kinase 1 (Homo sapiens) (UniProt P25098); test: GRK2 binders displacing RNA aptamer, biochemical, validation, human GRK2, bead flow cytometry (AID 488806;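 active = aptamer binding inhibition above 30%, about 3 SD of noise from non-fluorescent compounds; inactive = inhibition at or below 30%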); settings: bead-bound GRK2, FAM-aptamer displacement, at 10 µM, stronger effect = higher value
# [10] = target: Beta-2 adrenergic receptor (Homo sapiens) (UniProt P07550); test: agonist-induced loss of surface beta2AR – cell-based, FAP fluorogen, flow cytometry, validation set, pilot screen (AID 504459;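 active = percent response above 42, roughly 3 SD of non-fluorescent test compounds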;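 note: agonist-driven loss of surface beta2AR via internalization measured by FAP dye flow cytometry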); settings: Am2.2-beta2AR cells, at 10 µM, stronger effect = higher value
# [11] = target: AP-2 complex subunit beta (Homo sapiens) (UniProt P63010); test: beta-arrestin/AP2 interaction blockers – biochemical, validation set, GST-AP2 beads, flow cytometry, pilot screen (AID 504541;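 active = inhibition above 54%, about 3 SD of non-fluorescent compounds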;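 note: AP2 carries R879A mutation and is captured from E. coli lysate; bead-bound FITC arrestin peptide fluorescence measuring arrestin peptide binding to AP2; 0% = DMSO wells and 100% = excess unlabeled arrestin peptide control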); settings: FITC arrestin peptide, at 10 µM, stronger effect = higher value, AP2 beta2 appendage fragment, R879A mutant
# [12] = cytosolic pH regulators acting via V-ATPase – S. cerevisiae, pHLuorin, HTS validation (AID 504600; in the data active = response above about 15%;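 note: plate controls were DMSO for no effect and reference compound for full effect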); settings: V-ATPase proton transport, at 10 µM, stronger effect = higher value
# [13] = system: anti-desmoglein-3 scFv antibody binding to human DSG3; test: blockers of pathogenic pemphigus antibody–desmoglein-3 binding – biochemical, validation compound set, bead-based, flow cytometry, pilot screen (AID 588368;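 active = binding below the plate cutoff, the plate median minus 3 SD, with a reading above zero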;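 note: signal is the median channel fluorescence of bead-bound GFP antibody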); settings: Protein G beads, DSG3-Fc, scFv-GFP binding, at 10 µM, stronger effect = lower value
# [14] = Nile Red efflux blockade in pump-expressing yeast – validation compound set, multiplex, phenotypic, pilot screen (AID 588506;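 active = efflux inhibition above 0.42, the validation set average plus 4 SD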;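 note: Nile Red retained in cells so higher fluorescence means more efflux inhibition; 0 = negative control wells and 1 = enniatin B 25 µM full block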); settings: S. cerevisiae pump-expressing triplex, Nile Red efflux flow cytometry; at 10 µM; stronger effect = higher value; the pumps come from Candida albicans
# [15] = target: ATP-binding cassette sub-family B member 6 (Homo sapiens) (UniProt Q9NP58); test: blockers of ABCB6-driven porphyrin uptake – K562-ABCB6 cells, flow cytometry, validation set, pilot screen (AID 588550;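 active = inhibition above the screen-wide mean plus 3 SD, about 51%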;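 note: 0% = DMSO wells and 100% = benzethonium chloride 70 µM positive control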); settings: K562-ABCB6 porphyrin accumulation, 1 h, at 10 µM, stronger effect = higher value
# [16] = AML differentiation inducers, ER-HoxA9 marrow cells – cell-based, GFP/MAC1 double positive, flow cytometry, validation set, primary screen (AID 588685;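 active = differentiation response of at least 50%, scaled between solvent and reference control, from cells with both markers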;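 note: compound exposure lasts four days before antibody staining and flow analysis; 0% = DMSO wells and 100% = 5 µM fulvestrant positive control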); settings: stronger effect = higher value, normalized: vehicle 0, fulvestrant 100
# ATP-binding cassette sub-family B member 6 (Homo sapiens), sequence (Q9NP58 whole entry, looked up): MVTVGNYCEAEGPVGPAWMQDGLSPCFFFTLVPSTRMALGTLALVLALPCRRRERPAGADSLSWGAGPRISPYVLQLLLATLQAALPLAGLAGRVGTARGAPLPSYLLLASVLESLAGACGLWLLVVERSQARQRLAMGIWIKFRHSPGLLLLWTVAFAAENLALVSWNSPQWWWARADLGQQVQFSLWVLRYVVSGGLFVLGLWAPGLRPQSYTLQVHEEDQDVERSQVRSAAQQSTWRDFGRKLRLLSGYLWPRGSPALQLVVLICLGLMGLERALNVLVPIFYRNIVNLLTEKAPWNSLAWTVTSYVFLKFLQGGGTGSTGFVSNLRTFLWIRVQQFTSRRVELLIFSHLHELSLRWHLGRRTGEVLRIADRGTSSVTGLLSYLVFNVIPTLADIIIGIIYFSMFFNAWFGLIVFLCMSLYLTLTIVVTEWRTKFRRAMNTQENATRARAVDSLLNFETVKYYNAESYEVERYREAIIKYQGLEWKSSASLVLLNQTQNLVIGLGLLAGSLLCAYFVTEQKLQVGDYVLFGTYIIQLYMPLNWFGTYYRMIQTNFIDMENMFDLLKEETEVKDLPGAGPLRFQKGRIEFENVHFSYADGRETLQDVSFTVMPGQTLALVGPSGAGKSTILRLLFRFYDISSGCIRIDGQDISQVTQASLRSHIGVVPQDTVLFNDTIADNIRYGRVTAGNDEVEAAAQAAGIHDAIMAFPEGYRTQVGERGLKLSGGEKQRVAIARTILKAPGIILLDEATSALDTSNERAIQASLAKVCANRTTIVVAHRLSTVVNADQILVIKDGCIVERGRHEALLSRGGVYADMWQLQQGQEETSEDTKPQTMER
# Beta-2 adrenergic receptor (Homo sapiens), sequence (P07550 whole entry, looked up): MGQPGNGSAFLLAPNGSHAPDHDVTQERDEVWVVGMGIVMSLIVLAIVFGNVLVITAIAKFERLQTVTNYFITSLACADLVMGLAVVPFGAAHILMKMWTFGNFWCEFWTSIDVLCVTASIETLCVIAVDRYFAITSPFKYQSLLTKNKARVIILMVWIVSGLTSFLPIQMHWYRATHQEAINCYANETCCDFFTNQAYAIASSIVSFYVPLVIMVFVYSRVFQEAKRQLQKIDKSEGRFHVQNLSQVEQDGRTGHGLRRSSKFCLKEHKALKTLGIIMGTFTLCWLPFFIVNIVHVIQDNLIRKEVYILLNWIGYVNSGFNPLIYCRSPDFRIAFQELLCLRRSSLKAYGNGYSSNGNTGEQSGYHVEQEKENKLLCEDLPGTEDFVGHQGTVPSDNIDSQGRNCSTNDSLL
# AP-2 complex subunit beta (Homo sapiens), sequence (P63010 whole entry, looked up, the tested form may be a part, one chain of several): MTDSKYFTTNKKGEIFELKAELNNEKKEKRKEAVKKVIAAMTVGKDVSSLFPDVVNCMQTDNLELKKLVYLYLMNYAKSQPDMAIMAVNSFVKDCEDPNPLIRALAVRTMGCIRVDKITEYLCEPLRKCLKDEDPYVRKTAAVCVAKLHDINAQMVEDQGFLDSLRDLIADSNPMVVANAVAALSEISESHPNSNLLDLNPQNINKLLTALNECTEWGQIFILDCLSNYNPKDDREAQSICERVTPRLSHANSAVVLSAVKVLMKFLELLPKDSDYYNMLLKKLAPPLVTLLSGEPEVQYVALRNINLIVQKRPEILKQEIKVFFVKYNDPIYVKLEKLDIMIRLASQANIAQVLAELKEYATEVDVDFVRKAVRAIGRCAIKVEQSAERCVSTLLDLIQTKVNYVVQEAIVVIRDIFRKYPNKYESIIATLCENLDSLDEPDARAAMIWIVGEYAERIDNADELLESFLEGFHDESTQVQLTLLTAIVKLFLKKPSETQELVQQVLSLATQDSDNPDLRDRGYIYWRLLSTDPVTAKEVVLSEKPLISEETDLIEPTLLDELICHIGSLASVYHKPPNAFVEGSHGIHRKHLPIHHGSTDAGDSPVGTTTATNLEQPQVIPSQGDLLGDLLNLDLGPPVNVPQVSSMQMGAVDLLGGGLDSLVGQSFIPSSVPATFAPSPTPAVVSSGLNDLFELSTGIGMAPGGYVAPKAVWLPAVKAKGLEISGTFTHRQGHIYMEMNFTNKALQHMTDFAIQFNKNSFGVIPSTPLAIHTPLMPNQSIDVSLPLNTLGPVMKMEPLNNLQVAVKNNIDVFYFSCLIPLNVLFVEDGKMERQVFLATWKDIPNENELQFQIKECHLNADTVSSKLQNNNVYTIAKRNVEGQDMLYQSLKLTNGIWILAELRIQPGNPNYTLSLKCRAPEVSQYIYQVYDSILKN
# Integrin beta-1 (Homo sapiens) + Integrin alpha-4 (Homo sapiens), sequence (P05556 whole entry, looked up): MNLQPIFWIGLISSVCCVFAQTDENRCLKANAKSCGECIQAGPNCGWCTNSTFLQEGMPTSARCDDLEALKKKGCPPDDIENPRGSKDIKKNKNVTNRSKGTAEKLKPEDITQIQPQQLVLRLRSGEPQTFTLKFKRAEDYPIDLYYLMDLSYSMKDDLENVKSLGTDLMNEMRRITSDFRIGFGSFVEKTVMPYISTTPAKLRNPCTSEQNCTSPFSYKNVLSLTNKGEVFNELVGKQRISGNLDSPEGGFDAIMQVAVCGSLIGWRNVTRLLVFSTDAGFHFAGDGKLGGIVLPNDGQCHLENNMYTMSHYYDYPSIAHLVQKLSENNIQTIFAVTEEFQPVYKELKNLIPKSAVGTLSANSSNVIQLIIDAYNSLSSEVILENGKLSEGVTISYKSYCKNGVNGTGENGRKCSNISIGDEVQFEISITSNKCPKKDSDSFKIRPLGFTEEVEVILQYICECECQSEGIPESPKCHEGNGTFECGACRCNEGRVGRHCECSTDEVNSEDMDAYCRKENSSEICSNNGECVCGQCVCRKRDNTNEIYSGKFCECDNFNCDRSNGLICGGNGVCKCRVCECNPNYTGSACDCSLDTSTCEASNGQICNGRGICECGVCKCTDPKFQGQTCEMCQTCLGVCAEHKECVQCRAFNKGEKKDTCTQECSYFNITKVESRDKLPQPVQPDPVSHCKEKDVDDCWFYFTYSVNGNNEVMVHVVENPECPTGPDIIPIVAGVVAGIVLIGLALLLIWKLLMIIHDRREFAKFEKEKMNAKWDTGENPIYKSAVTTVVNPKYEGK
# Integrin beta-1 (Homo sapiens) + Integrin alpha-4 (Homo sapiens), sequence (P13612 whole entry, looked up): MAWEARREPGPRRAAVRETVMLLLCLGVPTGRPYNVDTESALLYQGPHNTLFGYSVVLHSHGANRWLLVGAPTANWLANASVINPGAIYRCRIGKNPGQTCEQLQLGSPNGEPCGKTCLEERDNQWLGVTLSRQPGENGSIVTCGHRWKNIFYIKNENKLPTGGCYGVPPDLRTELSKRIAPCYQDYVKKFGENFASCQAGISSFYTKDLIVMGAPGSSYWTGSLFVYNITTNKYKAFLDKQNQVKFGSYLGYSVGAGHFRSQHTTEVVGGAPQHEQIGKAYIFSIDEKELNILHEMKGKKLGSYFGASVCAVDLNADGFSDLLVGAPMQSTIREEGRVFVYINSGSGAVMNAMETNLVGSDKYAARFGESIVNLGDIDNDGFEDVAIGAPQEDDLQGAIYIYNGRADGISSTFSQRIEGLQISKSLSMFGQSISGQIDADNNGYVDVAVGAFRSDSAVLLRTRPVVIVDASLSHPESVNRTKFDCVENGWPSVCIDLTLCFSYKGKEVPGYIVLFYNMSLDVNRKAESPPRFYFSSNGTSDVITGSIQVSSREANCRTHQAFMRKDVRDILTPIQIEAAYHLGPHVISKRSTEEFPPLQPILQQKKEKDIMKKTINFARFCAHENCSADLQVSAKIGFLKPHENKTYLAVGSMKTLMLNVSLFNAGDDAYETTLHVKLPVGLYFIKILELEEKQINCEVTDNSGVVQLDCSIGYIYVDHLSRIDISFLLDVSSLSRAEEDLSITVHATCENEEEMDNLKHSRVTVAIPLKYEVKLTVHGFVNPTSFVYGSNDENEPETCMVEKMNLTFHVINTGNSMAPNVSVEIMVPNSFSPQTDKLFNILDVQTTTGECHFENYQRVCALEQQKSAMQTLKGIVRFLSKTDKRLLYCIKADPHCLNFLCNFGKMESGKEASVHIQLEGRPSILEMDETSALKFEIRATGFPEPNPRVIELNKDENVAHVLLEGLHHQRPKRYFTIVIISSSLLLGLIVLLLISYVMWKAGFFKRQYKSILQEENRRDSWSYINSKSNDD
# Beta-adrenergic receptor kinase 1 (Homo sapiens), sequence (P25098 whole entry, looked up): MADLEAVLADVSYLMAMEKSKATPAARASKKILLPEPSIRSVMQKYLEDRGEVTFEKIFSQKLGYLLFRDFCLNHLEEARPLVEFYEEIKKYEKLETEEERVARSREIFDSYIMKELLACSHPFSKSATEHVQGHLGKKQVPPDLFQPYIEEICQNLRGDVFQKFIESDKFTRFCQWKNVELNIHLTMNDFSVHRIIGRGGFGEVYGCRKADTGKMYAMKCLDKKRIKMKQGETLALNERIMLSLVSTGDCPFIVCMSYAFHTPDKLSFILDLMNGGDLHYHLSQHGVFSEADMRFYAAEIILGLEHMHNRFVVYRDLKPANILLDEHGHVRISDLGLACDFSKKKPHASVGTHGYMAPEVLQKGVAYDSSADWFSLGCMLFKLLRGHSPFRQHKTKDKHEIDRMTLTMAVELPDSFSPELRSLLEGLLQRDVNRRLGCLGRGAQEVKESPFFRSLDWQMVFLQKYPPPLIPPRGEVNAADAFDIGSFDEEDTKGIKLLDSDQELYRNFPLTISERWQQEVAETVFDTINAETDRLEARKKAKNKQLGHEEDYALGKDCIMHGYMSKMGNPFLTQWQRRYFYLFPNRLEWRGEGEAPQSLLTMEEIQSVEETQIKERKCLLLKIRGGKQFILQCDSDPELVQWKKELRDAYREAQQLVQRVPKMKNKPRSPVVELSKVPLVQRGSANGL
SMILES,percent of DMSO control GFP [1],GFP response vs DMSO [2],percent response of DMSO control [3],GFP response vs DMSO [4],"GFP response, % of DMSO [5]",double positive events [6] [%],vesicle binding response [6],inhibition [7],superoxide response (% of plate) [8],aptamer binding inhibition [9],response [10],inhibition [11],response [12],binding (% of control) [13],efflux inhibition (fraction of control) [14],inhibition [15],differentiation response [16]
O=C(CC1(O)C(=O)Nc2ccccc21)c1ccccc1O (stereo unspecified),100% (inactive),104% (inactive),97.8% (inactive),103% (inactive),101% (inactive),61.5,195% (inactive),-6.68% (inactive),102% (inactive),3% (inactive),5.92% (inactive),-2.48% (inactive),17.1% (active),99.5% (inactive),-0.04 (inactive),3% (inactive),12.9% (inactive)
COc1cc(OC)c2c(C)c(Cl)c(=O)oc2c1,102% (inactive),104% (inactive),105% (inactive),113% (inactive),99.1% (inactive),56.7,92.7% (inactive),2.66% (inactive),90.2% (inactive),-3% (inactive),-6.2% (inactive),-8.58% (inactive),1.24% (inactive),100% (inactive),-0.1 (inactive),-9% (inactive),0.24% (inactive)
COc1ccccc1OCC(O)COC(N)=O (stereo unspecified),93.3% (inactive),131% (inactive),97.9% (inactive),82% (inactive),84.5% (inactive),62.5,133% (inactive),11.3% (inactive),101% (inactive),1% (inactive),1.55% (inactive),-1.32% (inactive),-1.8% (inactive),101% (inactive),0.01 (inactive),9% (inactive),3.28% (inactive)
O=C(CCCN1C(=O)/C(=C\c2cccs2)SC1=S)Nc1ccccn1,103% (inactive),99.7% (inactive),92.4% (inactive),99.1% (inactive),96.8% (inactive),61.7,154% (inactive),-2.43% (inactive),115% (inactive),2% (inactive),-9.49% (inactive),-9.99% (inactive),-5.78% (inactive),94% (inactive),0.35 (inactive),-5% (inactive),-7.5% (inactive)
OCCN(CCO)c1nc(N2CCCCC2)c2nc(N(CCO)CCO)nc(N3CCCCC3)c2n1,105% (inactive),102% (inactive),100% (inactive),107% (inactive),108% (inactive),62.5,175% (inactive),-9.63% (inactive),98% (inactive),3% (inactive),7.65% (inactive),18.6% (inactive),15.4% (active),106% (inactive),0.08 (inactive),-6% (inactive),-7.94% (inactive)
c1ccc(CC2=NCCN2)cc1,104% (inactive),107% (inactive),100% (inactive),103% (inactive),102% (inactive),61.8,181% (inactive),0% (inactive),101% (inactive),-2% (inactive),-7.37% (inactive),-16.6% (inactive),1.43% (inactive),98% (inactive),-0.07 (inactive),-5% (inactive),14.9% (inactive)
C=CCC1(O)C(=O)N2C(=C1C(=O)N1CCOCC1)c1ccccc1CC2(C)C (stereo unspecified),99.4% (inactive),108% (inactive),101% (inactive),95.3% (inactive),99.9% (inactive),55.4,38.1% (inactive),-2.53% (inactive),111% (inactive),1% (inactive),-4.96% (inactive),23.5% (inactive),-6.09% (inactive),95.5% (inactive),0.24 (inactive),-7% (inactive),0.24% (inactive)
CC12CCC(C(=O)NCc3ccc4c(c3)OCO4)(CC1=O)C2(C)C (stereo unspecified),100% (inactive),98.6% (inactive),103% (inactive),102% (inactive),107% (inactive),60.9,252% (inactive),0.59% (inactive),113% (inactive),0% (inactive),-30.8% (inactive),4.11% (inactive),-1.56% (inactive),105% (inactive),0.08 (inactive),6% (inactive),-1.05% (inactive)
CCn1cc(C(=O)O)c(=O)c2ccc(C)nc21,99.5% (inactive),98.7% (inactive),92.4% (inactive),93.7% (inactive),106% (inactive),55.9,172% (inactive),-15.8% (inactive),99.5% (inactive),-1% (inactive),3.04% (inactive),-4.75% (inactive),-3.3% (inactive),108% (inactive),0.085 (inactive),-8% (inactive),-4.57% (inactive)
COc1ccc(CCN(C)CCCC(C#N)(c2cc(OC)c(OC)c(OC)c2)C(C)C)cc1OC (stereo unspecified),100% (inactive),99.3% (inactive),111% (inactive),82.8% (inactive),98.6% (inactive),57.7,239% (inactive),11% (inactive),86% (inactive),1% (inactive),-12.7% (inactive),-7.98% (inactive),0.22% (inactive),99.8% (inactive),-0.01 (inactive),9% (inactive),3.18% (inactive)
NS(=O)(=O)c1cc2c(cc1Cl)NC(C1C[C@H]3C=C[C@@H]1C3)NS2(=O)=O (stereo partly specified),104% (inactive),106% (inactive),105% (inactive),105% (inactive),106% (inactive),61.8,153% (inactive),-19.9% (inactive),98.5% (inactive),2% (inactive),-2.86% (inactive),11.5% (inactive),-7.8% (inactive),97.3% (inactive),0.03 (inactive),10% (inactive),-17.7% (inactive)
O=C(/C=C/c1ccc2c(c1)OCO2)NCc1ccc(F)cc1,101% (inactive),106% (inactive),95.4% (inactive),108% (inactive),99.7% (inactive),60.1,130% (inactive),-3.57% (inactive),108% (inactive),2% (inactive),-3.87% (inactive),55.2% (active),-3% (inactive),98.4% (inactive),0.08 (inactive),2% (inactive),15.9% (inactive)
Cn1c(=O)[nH]c2nnc(-c3ccc(Cl)c(Cl)c3)nc2c1=O,103% (inactive),102% (inactive),105% (inactive),98% (inactive),104% (inactive),61.9,133% (inactive),2.93% (inactive),73.3% (inactive),9% (inactive),9.11% (inactive),5.98% (inactive),0.72% (inactive),101% (inactive),-0.21 (inactive),-7% (inactive),-13.3% (inactive)
CC(N=C(NC#N)Nc1ccncc1)C(C)(C)C (stereo unspecified),102% (inactive),103% (inactive),103% (inactive),99.1% (inactive),100% (inactive),59.1,97.4% (inactive),5.61% (inactive),104% (inactive),3% (inactive),-2.47% (inactive),0.53% (inactive),-9.1% (inactive),101% (inactive),0.09 (inactive),-10% (inactive),-1.65% (inactive)
Cc1ccc(-c2nnc(-c3ccc4c(c3)OCO4)o2)cc1,103% (inactive),106% (inactive),109% (inactive),121% (inactive),115% (inactive),57.9,165% (inactive),-2.82% (inactive),98.9% (inactive),-7% (inactive),-16.4% (inactive),6.09% (inactive),2.28% (inactive),99.9% (inactive),0.04 (inactive),2% (inactive),-0.06% (inactive)
COc1ccc(CN(CCC(c2ccccc2)c2ccc(OC(C)C)cc2)C(=O)CCl)cc1OC (stereo unspecified),101% (inactive),98.3% (inactive),107% (inactive),98% (inactive),99.7% (inactive),65.9,249% (inactive),-3.57% (inactive),94.5% (inactive),4% (inactive),-6.05% (inactive),-14.7% (inactive),0.92% (inactive),93% (inactive),-0.2 (inactive),6% (inactive),13.9% (inactive)
Fc1ccc(C(c2ccc(F)cc2)N2CCN(C/C=C/c3ccccc3)CC2)cc1,94.6% (inactive),131% (inactive),104% (inactive),80.9% (inactive),97% (inactive),56.3,215% (inactive),-1.3% (inactive),108% (inactive),4% (inactive),6.79% (inactive),2.83% (inactive),-0.13% (inactive),110% (inactive),-0.02 (inactive),1% (inactive),4.09% (inactive)
CC1(C)[C@@H](O)CC[C@]2(C)[C@H]3C(=O)C=C4[C@@H]5C[C@@](C)(C(=O)O)CC[C@]5(C)CC[C@@]4(C)[C@]3(C)CC[C@@H]12,98.8% (inactive),100% (inactive),89.6% (inactive),112% (inactive),91% (inactive),64.3,698% (inactive),13% (inactive),82.7% (inactive),7% (inactive),7.4% (inactive),-5.72% (inactive),0.36% (inactive),97.6% (inactive),0.11 (inactive),15% (inactive),16.9% (inactive)
